Measured values: ChEMBL document CHEMBL3988442, “University of Dundee, Small-Polar-MMV Screening Library” (2021)
For some of these results: Measured potencies and affinities stand elsewhere.

Tests used:
Design in all cases: scale not given: direction of the effect not stated beside the values
[1] = molecular target: Protein translocase subunit SecA (Escherichia coli (strain K12)) (UniProt P10408); assay: Assay to Identify E. coli SecA ATPase Inhibitors; type: functional; conditions: 30 µM
[2] = molecular target: T1, Ubiquitin-activating enzyme e1, putative (Leishmania donovani (strain BPK282A1)) (UniProt E9BSI1); assay: Leishmania donovani Ubiquitin Activating Enzyme (LdE1); type: functional; conditions: 30 µM
T1 sequence (whole entry): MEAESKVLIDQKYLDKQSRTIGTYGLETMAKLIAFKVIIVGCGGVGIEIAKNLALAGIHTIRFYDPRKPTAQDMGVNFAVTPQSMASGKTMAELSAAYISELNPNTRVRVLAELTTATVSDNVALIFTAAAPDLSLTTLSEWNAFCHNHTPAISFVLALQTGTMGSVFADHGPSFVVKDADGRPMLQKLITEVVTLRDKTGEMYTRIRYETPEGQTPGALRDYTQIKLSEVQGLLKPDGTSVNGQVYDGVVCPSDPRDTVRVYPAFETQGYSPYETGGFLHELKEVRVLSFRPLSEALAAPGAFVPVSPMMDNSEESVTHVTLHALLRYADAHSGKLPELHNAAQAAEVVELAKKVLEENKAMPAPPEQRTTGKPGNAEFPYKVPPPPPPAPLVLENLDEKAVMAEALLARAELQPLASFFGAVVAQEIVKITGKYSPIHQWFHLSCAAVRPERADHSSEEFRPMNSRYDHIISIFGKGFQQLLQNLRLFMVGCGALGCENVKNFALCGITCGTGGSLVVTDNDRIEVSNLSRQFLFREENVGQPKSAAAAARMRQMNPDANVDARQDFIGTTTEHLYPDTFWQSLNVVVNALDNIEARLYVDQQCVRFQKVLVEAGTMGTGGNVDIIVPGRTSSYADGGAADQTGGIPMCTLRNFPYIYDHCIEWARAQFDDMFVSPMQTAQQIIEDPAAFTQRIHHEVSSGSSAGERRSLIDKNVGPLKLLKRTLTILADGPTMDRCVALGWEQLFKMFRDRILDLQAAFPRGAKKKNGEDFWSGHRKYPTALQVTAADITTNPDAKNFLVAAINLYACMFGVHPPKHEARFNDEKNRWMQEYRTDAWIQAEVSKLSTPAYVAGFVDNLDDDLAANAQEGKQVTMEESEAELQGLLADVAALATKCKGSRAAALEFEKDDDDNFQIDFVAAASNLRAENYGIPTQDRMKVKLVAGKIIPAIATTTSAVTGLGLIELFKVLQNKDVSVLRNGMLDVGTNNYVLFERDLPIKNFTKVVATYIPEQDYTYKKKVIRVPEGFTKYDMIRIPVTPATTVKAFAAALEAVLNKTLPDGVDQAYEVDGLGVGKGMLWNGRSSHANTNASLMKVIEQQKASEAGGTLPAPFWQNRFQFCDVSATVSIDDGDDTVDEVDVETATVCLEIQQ

[3] = molecular target: AMP-activated protein kinase, AMPK (Homo sapiens) (UniProt P54646+O43741+P54619+Q9UGJ0+Q9Y478+Q13131+Q9UGI9); assay: AMP-dependent Kinase enzyme assay. An in vitro enzyme assay that detects ADP turnover that is directly proportional to AMPK activity. This uses naive AMPK that is activated during the assay with MK-8722; type: functional; conditions: 30 µM
[4] = molecular target: Sialic acid-binding Ig-like lectin 9 (Homo sapiens) (UniProt Q9Y336); assay: Hs-Siglec9 ALPHAscreen SOP 20170721; conditions: 10 µM
Chain of Sialic acid-binding Ig-like lectin 9 (Homo sapiens) (Q9Y336 whole entry): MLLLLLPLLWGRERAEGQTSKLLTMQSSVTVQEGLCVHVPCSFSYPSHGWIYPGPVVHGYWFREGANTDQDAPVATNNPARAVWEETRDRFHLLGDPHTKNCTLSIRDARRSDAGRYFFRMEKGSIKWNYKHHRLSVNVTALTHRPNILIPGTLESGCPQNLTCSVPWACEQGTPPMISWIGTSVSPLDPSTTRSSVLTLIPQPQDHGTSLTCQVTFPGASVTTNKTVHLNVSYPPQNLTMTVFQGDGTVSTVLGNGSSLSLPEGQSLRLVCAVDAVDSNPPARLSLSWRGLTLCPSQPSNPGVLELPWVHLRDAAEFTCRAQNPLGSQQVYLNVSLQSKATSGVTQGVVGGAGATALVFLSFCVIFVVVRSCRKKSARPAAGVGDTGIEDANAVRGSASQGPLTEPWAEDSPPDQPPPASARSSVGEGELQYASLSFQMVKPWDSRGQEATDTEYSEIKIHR

[5] = test system: Trypanosoma cruzi; assay: Trypanosoma cruzi phosphomannomutase and mannose-1-phosphate guanylyltransferase assay; type: functional; conditions: 10 µM
[6] = molecular target: T2, Arginase-2, mitochondrial (Homo sapiens) (UniProt P78540); assay: in vitro enzyme assay to detect the production of urea directly proportional to the activity of Arginase II; type: functional; conditions: 33.3 µM; note: in the data most compounds retested in dose-response had high values
T2 sequence (whole entry): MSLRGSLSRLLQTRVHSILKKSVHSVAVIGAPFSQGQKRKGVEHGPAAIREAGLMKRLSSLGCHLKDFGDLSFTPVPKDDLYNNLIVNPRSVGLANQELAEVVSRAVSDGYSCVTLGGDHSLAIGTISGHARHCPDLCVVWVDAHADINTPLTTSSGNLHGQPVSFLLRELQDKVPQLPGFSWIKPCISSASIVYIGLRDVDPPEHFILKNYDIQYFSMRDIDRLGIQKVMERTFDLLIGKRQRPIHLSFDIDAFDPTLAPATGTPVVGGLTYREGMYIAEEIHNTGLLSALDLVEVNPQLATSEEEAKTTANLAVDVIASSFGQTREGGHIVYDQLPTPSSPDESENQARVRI

[7] = molecular target: T3, Proteasome subunit beta (Trypanosoma cruzi) (UniProt O96673); assay: Trypanosoma cruzi proteasome chymotrypsin-like activity (TcProtChymo) assay.; note: in the data most compounds retested in dose-response had high values; type: functional; conditions: 9.37 µM
T3 sequence (whole entry): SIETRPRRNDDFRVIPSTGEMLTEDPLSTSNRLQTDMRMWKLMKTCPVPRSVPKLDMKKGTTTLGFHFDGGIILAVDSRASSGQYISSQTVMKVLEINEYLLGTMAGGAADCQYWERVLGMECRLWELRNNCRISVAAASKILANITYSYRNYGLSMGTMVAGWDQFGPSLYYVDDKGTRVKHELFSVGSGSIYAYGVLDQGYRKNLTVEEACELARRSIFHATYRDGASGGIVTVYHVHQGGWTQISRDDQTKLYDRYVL

[8] = organism: Homo sapiens; assay: To identify inhibition of the IFN signalling (Jak-Stat) pathway via expression of an eGFP reporter gene under the control of an IFN-stimulated response element (ISRE) containing MxA promoter.; type: functional; conditions: 30 µM
[9] = molecular target: T4, Tyrosyl-tRNA synthetase, putative (Trypanosoma cruzi (strain CL Brener)) (UniProt Q4DSP6); assay: Trypanosoma cruzi tyrosyl tRNA synthetase (TcYRS) _High Tyrosine SOP; type: functional; conditions: 30 µM; note: in the data most compounds retested in dose-response had high values
T4 sequence (whole entry): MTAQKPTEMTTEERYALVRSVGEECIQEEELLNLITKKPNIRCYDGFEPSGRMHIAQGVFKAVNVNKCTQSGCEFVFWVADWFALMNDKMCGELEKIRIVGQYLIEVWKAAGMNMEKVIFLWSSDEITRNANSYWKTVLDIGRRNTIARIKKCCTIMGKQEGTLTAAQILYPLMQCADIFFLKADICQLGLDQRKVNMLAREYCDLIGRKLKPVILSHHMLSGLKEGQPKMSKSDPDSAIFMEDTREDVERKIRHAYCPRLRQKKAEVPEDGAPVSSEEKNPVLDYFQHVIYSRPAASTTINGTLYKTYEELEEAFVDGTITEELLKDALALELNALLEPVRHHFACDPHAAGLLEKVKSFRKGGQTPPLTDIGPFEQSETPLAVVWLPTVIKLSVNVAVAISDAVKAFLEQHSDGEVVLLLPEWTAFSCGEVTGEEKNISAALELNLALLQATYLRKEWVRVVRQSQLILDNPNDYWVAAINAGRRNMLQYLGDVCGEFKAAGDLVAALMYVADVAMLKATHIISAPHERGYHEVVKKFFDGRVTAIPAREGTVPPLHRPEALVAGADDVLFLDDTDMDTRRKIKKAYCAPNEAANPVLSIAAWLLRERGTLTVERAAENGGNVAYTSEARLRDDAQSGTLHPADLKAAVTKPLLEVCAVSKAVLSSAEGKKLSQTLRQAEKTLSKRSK

[10] = molecular target: T4, Tyrosyl-tRNA synthetase, putative (Trypanosoma cruzi (strain CL Brener)); assay: Trypanosoma cruzi tyrosyl tRNA synthetase (TcYRS) SOP; type: functional; conditions: 30 µM
[11] = molecular target: Chromo domain-containing protein 1 (Saccharomyces cerevisiae (strain ATCC 204508 / S288c) (Baker's yeast)) (UniProt P32657); assay: ScCHD-1 Enzyme Inhibition Assay; type: functional; conditions: 30 µM; note: in the data most compounds retested in dose-response had high values
Chain of Chromo domain-containing protein 1 (Saccharomyces cerevisiae (strain ATCC 204508 / S288c) (Baker's yeast)) (P32657 whole entry, the tested form may be a part): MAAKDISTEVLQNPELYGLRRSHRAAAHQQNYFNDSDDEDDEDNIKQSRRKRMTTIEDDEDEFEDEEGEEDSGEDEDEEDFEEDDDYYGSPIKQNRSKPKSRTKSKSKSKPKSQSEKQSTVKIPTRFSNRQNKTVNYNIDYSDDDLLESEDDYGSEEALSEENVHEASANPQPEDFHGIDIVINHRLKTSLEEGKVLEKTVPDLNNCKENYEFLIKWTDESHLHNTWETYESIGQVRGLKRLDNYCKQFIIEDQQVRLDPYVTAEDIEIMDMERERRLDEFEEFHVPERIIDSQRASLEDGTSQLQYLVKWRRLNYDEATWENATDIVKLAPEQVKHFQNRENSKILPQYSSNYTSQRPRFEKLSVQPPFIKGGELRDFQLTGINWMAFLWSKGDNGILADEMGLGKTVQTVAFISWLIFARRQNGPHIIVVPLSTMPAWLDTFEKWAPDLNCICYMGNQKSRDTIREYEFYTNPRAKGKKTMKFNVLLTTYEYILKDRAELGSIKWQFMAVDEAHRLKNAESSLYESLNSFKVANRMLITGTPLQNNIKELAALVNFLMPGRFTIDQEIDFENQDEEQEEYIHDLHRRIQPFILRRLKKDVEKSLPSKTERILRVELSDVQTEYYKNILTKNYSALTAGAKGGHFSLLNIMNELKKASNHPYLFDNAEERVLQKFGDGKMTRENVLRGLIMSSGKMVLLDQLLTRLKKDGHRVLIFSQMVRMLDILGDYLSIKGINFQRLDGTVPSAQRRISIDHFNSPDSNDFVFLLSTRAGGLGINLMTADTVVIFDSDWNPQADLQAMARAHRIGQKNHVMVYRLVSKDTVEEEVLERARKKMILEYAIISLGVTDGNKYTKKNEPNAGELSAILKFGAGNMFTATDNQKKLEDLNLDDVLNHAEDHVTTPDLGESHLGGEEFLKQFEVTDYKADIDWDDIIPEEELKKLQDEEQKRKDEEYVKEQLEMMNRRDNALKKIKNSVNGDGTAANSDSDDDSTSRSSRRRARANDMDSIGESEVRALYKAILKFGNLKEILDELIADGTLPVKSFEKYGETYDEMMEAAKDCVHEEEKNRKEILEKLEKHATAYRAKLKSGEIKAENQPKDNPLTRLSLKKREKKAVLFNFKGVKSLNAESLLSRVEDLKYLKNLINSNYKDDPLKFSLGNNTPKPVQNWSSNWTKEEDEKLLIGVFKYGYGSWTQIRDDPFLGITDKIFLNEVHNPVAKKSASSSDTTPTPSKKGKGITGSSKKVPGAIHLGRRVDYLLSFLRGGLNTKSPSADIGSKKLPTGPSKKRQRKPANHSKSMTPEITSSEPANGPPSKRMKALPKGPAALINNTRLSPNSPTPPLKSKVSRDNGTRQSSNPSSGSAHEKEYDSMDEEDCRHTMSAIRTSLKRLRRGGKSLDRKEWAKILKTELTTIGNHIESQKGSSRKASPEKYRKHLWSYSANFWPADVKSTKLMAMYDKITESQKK

Chain of Protein translocase subunit SecA (Escherichia coli (strain K12)) (P10408 whole entry): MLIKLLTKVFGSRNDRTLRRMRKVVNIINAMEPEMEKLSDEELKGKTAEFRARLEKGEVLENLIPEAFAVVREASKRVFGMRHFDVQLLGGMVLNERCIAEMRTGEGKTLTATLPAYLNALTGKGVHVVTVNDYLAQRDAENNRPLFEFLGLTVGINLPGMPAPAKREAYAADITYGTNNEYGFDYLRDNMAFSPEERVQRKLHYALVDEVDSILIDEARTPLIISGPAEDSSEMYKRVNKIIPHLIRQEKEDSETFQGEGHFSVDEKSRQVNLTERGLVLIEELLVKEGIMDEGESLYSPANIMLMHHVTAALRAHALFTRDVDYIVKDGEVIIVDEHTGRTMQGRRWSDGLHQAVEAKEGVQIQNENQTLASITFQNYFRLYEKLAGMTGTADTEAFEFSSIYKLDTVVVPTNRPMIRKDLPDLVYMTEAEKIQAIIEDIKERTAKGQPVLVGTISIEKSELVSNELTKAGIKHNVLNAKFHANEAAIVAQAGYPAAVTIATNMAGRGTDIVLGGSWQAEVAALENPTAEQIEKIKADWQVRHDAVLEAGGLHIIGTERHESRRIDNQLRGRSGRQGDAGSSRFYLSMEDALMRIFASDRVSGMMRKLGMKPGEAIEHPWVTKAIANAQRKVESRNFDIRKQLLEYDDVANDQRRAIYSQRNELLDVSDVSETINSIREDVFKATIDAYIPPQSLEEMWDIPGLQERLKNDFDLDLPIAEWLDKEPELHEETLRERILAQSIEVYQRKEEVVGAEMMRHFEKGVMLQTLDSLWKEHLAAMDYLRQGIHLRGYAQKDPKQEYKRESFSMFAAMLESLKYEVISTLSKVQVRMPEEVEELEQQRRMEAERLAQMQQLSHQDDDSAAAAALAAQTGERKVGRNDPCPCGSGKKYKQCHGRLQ

SMILES | Percent Effect [1] [%] | Percent Effect [2] [%] | Percent Effect [3] [%] | Percent Effect [4] [%] | Percent Effect [5] [%] | Percent Effect [6] [%] | Percent Effect [7] [%] | Percent Effect [8] [%] | Percent Effect [9] [%] | Percent Effect [10] [%] | Percent Effect [11] [%]
CN(C)c1nc2c(c(N3CCC(O)CC3)n1)CN(CC1CCNC1)CC2 (stereo unspecified) | -1.69 | 10.8 | -1.59 | 10.5 | 0.193 | 0.476 | 10.9 | 2.62 | 12.2 | 19.5 | -4.09
Cc1cc(C)n(CC2CN(Cc3nnsc3Cl)CCO2)n1 (stereo unspecified) | -1.37 | 21.1 | 3.21 | 2.78 | -2.82 | -4.21 | 14.7 | -18.7 | 4.41 | 17.1 | -7.75
CN(CCC#N)C(=O)CCOc1cccc(F)c1 | -2.84 | 10.5 | 0.343 | -8.13 | -0.876 | -4.73 | 10.3 | 20.8 | 3.19 | 10.4 | -3.22
CN(Cc1nnc(C2CC2)n1C)C1CCN(Cc2ccc(F)cc2)C1 (stereo unspecified) | -0.349 | 18.9 | -8.58 | 2.26 | 0.283 | -8.02 | 13 | 5.85 | -1.48 | 18.5 | -10.5
NC(=O)c1ccc(CN2CCCC(O)C2)cc1 (stereo unspecified) | -2.93 | 13.5 | -3.22 | -5.21 | 4.69 | 37.5 | 17.2 | 0.641 | 5.94 | 15.8 | -0.618
O=C(c1cnc(C2CC2)s1)N1CCCC(n2cccn2)C1 (stereo unspecified) | -2.59 | 8.11 | -1.44 | -0.959 | -7.26 | -5.61 | 1.26 | 21 | 6.4 | 11.1 | -5.53
COCC1c2c(cnn2CC2CC2)CCN1Cc1cccs1 (stereo unspecified) | -0.701 | -5.33 | 6.98 | 7.58 | -2.51 | -9.5 | 10.1 | -16.5 | 3.12 | -2.5 | -3.74
O=C(NCc1cnc2n1CCN(CC1CC1)CC2)C1CCC1 | -2.75 | 13.5 | -7.3 | 21.4 | 4.79 | 18.1 | 7.47 | -8.45 | 6.45 | 16.1 | -4.7
CC(CN1CCCC1)C(=O)N1CCC(c2nccn2CC2CC2)CC1 (stereo unspecified) | -4.31 | 13.5 | -3.47 | 27.7 | 10.2 | 2.86 | 16.2 | 5.41 | 7.94 | 21.9 | -11.2
N#Cc1ccc(CN2CCN(C(=O)c3cc(C4CC4)[nH]n3)CC2)cc1 | -4.3 | 21.6 | -5.26 | 14.7 | 4.74 | -3.51 | 5.21 | 23.8 | 7.92 | 18.3 | -4.6
CCN(CC1CN(Cc2ncc(C)o2)CCO1)c1cccnn1 (stereo unspecified) | -4.91 | -2.67 | -8.97 | 2.4 | 5.16 | 2.6 | 12.2 | 12 | 7.1 | 6.17 | -0.756
